Results published in PubChem BioAssay (NCATS).
Inconclusive results are not listed. A call without a number means that no potency is given here. Active and inactive are the calls of the source. Calls come from the whole dose curve; as a rule, active = well fitted cell-killing curve with a large enough effect; inconclusive = small, poorly fitted or top-dose-only effect; inactive = flat fitted curve, though single readings scatter.

Assay: Cell Viability - LYMP2-021 (AID 974);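 note: compound exposure lasts 24 hours at 37 °C; nearly all actives have a fitted effect of over 55% in size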
Settings: LYMP2-021 lymphoblastoid cells viability; series mostly up to 92.2 µM
Description: NIH Chemical Genomics Center [NCGC]
NIH Molecular Libraries Screening Centers Network [MLSCN]
National Institutes of Environmental Health Sciences [NIEHS]
National Toxicology Program [NTP]
We have developed a 1536-well cell-based assay for quantitative high throughput screening (qHTS) against a number of cell lines to determine in vitro cytotoxicity of small molecules. This particular assay uses a human lymphoblastoid cell line (LYMP2-021) purchased from Coriell Institute for Medical Research.
NCGC Assay Protocol Summary:
The CellTiter-Glo luminescent cell viability assay (Promega) is a homogeneous method to measure the number of viable cells in culture. The end point readout of this assay is based on quantitation of intracellular ATP, an indicator of metabolic activity, using the luciferase reaction. Luciferase catalyzes the oxidation of beetle Luciferin to oxyluciferin and light in the presence of ATP. The luminescent signal is proportional to amount of ATP present.
Using the CellTiter-Glo luminescent cell viability assay, the amount of cellular ATP was measured in the lymphoblastoid cell line with complete culture medium following compound treatment for 24 hours. The assay was performed in opaque white Kalypsys 1536-well plates. In the screen, tetraoctylammonium bromide was used as positive control. Library compounds were measured for their ability to cause acute toxicity in the cell line, as reflected by a decrease in intracellular ATP levels, in a concentration-dependent manner. […] AC50 values were determined from concentration-response data modeled with the standard Hill equation.
qHTS protocol for CellTiter Glo lymphoblastoid cellular assay
[Step] [Parameter] [Value] [Description]
1. Reagent; 5 uL; 2500 lymphoblastoid cells/well
2. Time; 5 hr; 37 C incubation
4. Controls; 23 nL; Tetraoctylammonium bromide 6.4pM to 92 uM
5. Time; 24 hr; 37 C incubation
6. Reagent; 5 uL; CellTiter Glo reagent
7. Time; 30 min; Room Temperature
8. Detection; Luminescence; Viewlux plate reader
Keywords: cell viability, cytotoxicity, lymphoblastoid cell line, luminescence, NTPHTS, NTPHTS_NCGC, NIEHS, DSSTox, MLSMR, MLSCN, NIH Roadmap, qHTS, NCGC

| SMILES | Potency |
| --- | --- |
| O=c1ccc(=O)[nH][nH]1 | inactive |
| CC(Cl)(Cl)Cl | inactive |
| c1ccc(N=NNc2ccccc2)cc1 | inactive |
| Cc1cc(N=Nc2ccccc2C)ccc1N | inactive |
| CCCCOCC1CO1 (stereo not given) | inactive |
| CCCCC(CC)COC(=O)c1ccc(C(=O)OCC(CC)CCCC)c(C(=O)OCC(CC)CCCC)c1 (stereo not given) | inactive |
| Nc1cccc(Cl)c1 | inactive |
| [O-][Cl+2]([O-])O | inactive |
| COC(=O)c1ccccc1N | inactive |
| CC(C)OC(=O)Cc1ccccc1 | inactive |
| Cc1ccc([N+](=O)[O-])cc1 | inactive |
| C=C(Cl)CSC(=S)N(CC)CC | inactive |
| O=[N+]([O-])c1ccc(O)c([N+](=O)[O-])c1 | inactive |
| O=S(=O)(O)F | inactive |
| OCCCCO | inactive |
| C=CC#N | inactive |
| Clc1ccccc1 | inactive |
| N#CCCCCC#N | inactive |
| COP(=S)(OC)SCn1nnc2ccccc2c1=O | inactive |
| BrCC(Br)C1CCC(Br)C(Br)C1 (stereo not given) | inactive |

| SMILES | Potency |
| --- | --- |
| O=[N+]([O-])c1ccc(Cl)cc1 | inactive |
| Clc1cc(Cl)c(Cl)c(Cl)c1 | inactive |
| CCCCCc1cc(O)cc(O)c1 | inactive |
| ClCCOCCCl | inactive |
| CCOC(=O)CBr | inactive |
| O=NN1CCCCC1 | inactive |
| CC(C)(COCC1CO1)COCC1CO1 (stereo not given) | inactive |
| CCCCCCCCCCCOC(=O)c1ccccc1C(=O)OCCCCCCCCCCC | inactive |
| O=C(O)C(Cl)Br (stereo not given) | inactive |
| Nc1ccc(Oc2ccc(N)cc2)cc1 | inactive |
| C=CCO | inactive |
| Nc1ccc(-c2ccc(N)c(Cl)c2)cc1Cl | inactive |
| CCCN(CCC)c1c([N+](=O)[O-])cc(C(F)(F)F)cc1[N+](=O)[O-] | inactive |
| N#CC(Cl)(Cl)Cl | inactive |
| N#CCc1ccccc1 | inactive |
| O=[N+]([O-])CCO | inactive |
| C=CC=O | inactive |
| C=CCCl | inactive |
| C=CC(=O)OCCN(C)C | inactive |
| ClCc1ccccc1 | inactive |
